Measurements reported in PubChem BioAssay (Tox21).
Several values for one entry are separate records, joined by “and”; a condition that tells them apart may be missing. Equal entries are not always repeated. Unmarked numbers belong to inactive results. Records with an inconclusive call do not appear. Entries that show only a call come without a potency. Activity calls are given as the source filed them. Unless noted, calls come from the whole dose curve.

Columns and labels:
[1] = target: Thyrotropin receptor (Homo sapiens) (UniProt P16473); test: qHTS assay to identify small molecule agonists of the thyroid stimulating hormone receptor (TSHR) signaling pathway (AID 1224843); note: nearly all actives have a fitted effect of over 45% in size; note: potency is the fitted concentration of half-maximal effect
Method in brief: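 Using 15 concentrations per compound in triplicate, cAMP production was monitored in TSHR-HEK293 cells after 30 min compound incubation at RT; HTRF reagents followed, with fluorescence intensity recorded after 1 h.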

[2] = qHTS assay to identify small molecule agonists of the hypoxia (HIF-1) signaling pathway - cell viability counter screen (AID 1224844); note: nearly all actives have a fitted effect of over 50% in size; note: potency is the fitted concentration of half-maximal effect
Method in brief: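 Same wells as the HIF-1 reporter screen; ME-180 cells carrying HRE-bla, 17 hr treatment at 37C; CellTiter-Glo luminescence read after 30 min at room temperature.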

[3] = qHTS assay to identify small molecule agonists of H2AX (AID 1224845; active = well fitted activation curve with a large enough effect in the signal ratio in the repeat runs, not every such curve was filed as active; the % refers to the signal ratio)
Method in brief: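 Wild-type CHO-K1 cells plated overnight, then exposed 3 hr at 37C to compounds at 15 concentrations (0.76% DMSO). Lysed, then HTRF anti-pH2AX(S139)-cryptate/anti-H2AX-d2 detection after 24 hr at room temperature; emissions 665 and 620 nm.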

[4] = qHTS assay to identify small molecule agonists of H2AX - cell viability counter screen (AID 1224847); note: nearly all actives have a fitted effect of over 30% in size; note: potency is the fitted concentration of half-maximal effect; for activity change, negative = cytotoxicity: top concentration of the series differs between compounds
Method in brief: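 Wild-type CHO-K1 cells (10% FBS medium) were plated overnight at 37C, exposed to compounds at 15 concentrations for 3 hr at 37C (0.76% DMSO final), and viability was read as CellTiter-Glo luminescence after 30 min at room temperature.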

[5] = qHTS RealTime-Glo MT Cell Viability Assay in HepG2 cells - 24 hour (AID 1224867; active = well fitted curve in the direction sought with a large enough effect in the repeat runs; an effect the other way counts as inactive or inconclusive; note: nearly all actives have a fitted effect of over 50% in size; note: potency is the fitted concentration of half-maximal effect)
Method in brief: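 Real-time, nonlytic viability: 600 HepG2 cells/well mixed with NanoLuc enzyme plus prosubstrate; 5 h settle, compound (DMSO) added by pintool; luminescence monitored over 40 h at 37 C.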

[6] = A CellTox Green Cytotoxicity Assay to monitor cytotoxicity in HEK293 cells - 0 hour (AID 1224869; active = well fitted curve in the direction sought with a large enough effect in the repeat runs; an effect the other way counts as inactive or inconclusive; note: nearly all actives have a fitted effect of over 50% in size)
Method in brief: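 Homogeneous no-lysis format: HEK293 cell suspension mixed with CellTox Green reagent, seeded, incubated 5 h at 37 C/5% CO2, then dosed by pintool with compound in DMSO.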

[7] = qHTS RealTime-Glo MT Cell Viability Assay in HEK293 cells - 32 hour (AID 1224868; active = well fitted curve in the direction sought with a large enough effect in the repeat runs; an effect the other way counts as inactive or inconclusive; note: nearly all actives have a fitted effect of over 50% in size; note: potency is the fitted concentration of half-maximal effect; for activity change, negative = cytotoxic: top concentration of the series differs between compounds)
Method in brief: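 Cells + reagent dispensed (600 cells/well, HEK293) → 5 h at 37 C/5% CO2 → 23 nL compound in DMSO pinned → 40 h at 37 C → luminescence read at 0, 8, 16, 24, 32, 40 h.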

[8] = qHTS assay to identify small molecule agonists of the hypoxia (HIF-1) signaling pathway (AID 1224846; active = well fitted activation curve with a large enough effect in the signal ratio in the repeat runs, not every such curve was filed as active; the % refers to the signal ratio)
Method in brief: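 In ME-180 cells bearing an HRE-bla construct, 17 h treatment with DMSO-dissolved compounds at 37C was followed by CCF4-AM loading to quantify reporter induction.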

[9] = qHTS assay to identify small molecule antagonists of the estrogen related receptor (ERR) signaling pathway from Tox21 library (AID 1224848; active = well fitted curve in the direction sought with a large enough effect in the repeat runs; an effect the other way counts as inactive or inconclusive; note: nearly all actives have a fitted effect of over 50% in size; note: potency is the fitted concentration of half-maximal effect)
Method in brief: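 Tox21 10K compounds in DMSO tested for ERR pathway antagonism in NTP's ERR cell line; 18 h, 37 C exposure; ONE-Glo luminescence.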

[10] = qHTS assay to identify small molecule agonists of the estrogen related receptor (ERR) signaling pathway from Tox21 library (AID 1224849); conditions: ERR reporter cell line, ONE-Glo luciferase, 18 h; note: nearly all actives have a fitted effect of over 15% in size
Method in brief: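 Reporter cells (ERR, NTP source) treated with Tox21 10K compounds 18 h, 37 C. Readout: ONE-Glo luminescence, 30 min RT.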

[11] = at 92.4 µM (top of the series) unless noted

Sequence of Thyrotropin receptor (Homo sapiens) (P16473 whole entry, looked up): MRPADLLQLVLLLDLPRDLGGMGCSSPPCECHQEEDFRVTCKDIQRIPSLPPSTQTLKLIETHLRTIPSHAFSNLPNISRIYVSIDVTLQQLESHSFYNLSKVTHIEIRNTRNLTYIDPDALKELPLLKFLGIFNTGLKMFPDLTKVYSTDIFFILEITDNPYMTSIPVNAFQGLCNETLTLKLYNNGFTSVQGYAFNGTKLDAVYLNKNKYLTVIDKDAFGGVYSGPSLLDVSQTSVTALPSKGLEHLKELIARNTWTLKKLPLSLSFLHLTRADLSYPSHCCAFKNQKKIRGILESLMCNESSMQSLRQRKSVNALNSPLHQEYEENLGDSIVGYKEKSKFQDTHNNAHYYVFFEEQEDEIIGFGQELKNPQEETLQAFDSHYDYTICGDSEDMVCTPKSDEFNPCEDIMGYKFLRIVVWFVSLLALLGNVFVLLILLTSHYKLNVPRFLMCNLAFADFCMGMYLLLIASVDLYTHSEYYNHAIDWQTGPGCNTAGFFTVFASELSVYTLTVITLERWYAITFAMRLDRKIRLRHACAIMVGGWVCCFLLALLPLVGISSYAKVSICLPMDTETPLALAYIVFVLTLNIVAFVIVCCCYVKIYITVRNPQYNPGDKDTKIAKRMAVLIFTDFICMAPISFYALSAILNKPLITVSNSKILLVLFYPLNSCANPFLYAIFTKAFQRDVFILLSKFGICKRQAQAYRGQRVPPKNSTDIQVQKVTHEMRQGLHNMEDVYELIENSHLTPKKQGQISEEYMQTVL

CC(C)NCC(O)c1ccc(NS(C)(=O)=O)cc1 (stereo not drawn)
Potency [1]: inactive
Potency [2]: inactive
outcome [3]: inactive
Potency [4]: inactive
Potency [5]: inactive
Potency [6]: inactive

CCCN(CCC)CCc1cccc2c1CC(=O)N2
Potency [1]: inactive
Potency [2]: inactive
outcome [3]: inactive
Potency [4]: inactive
Potency [5]: inactive
Potency [7]: inactive
Potency [6]: inactive

Nc1cc(=O)[nH]c(N)n1
Potency [1]: inactive
Potency [2]: inactive
outcome [3]: inactive
Potency [4]: inactive
Potency [5]: inactive
Potency [7]: inactive

CCN(CC)CCNC(=O)c1cc(S(C)(=O)=O)ccc1OC
Potency [1]: inactive
Potency [2]: inactive
outcome [3]: inactive
Potency [4]: inactive
Potency [7]: inactive
Potency [6]: inactive

CCN(CC)CCOCCOC(=O)C1(c2ccccc2)CCCC1
Potency [1]: inactive
Potency [2]: inactive
outcome [3]: inactive
Potency [4]: inactive
Potency [5]: inactive
Potency [6]: inactive

Nc1ccc(S(=O)(=O)Nc2ccnn2-c2ccccc2)cc1
Potency [1]: inactive
activity change, negative = cytotoxicity [2]: -2.16% [at 15.8 µM]
outcome [3]: inactive
Potency [4]: inactive
activity change, negative = cytotoxicity [5]: 1% [at 15.8 µM]
activity change, negative = cytotoxic [7]: 5.86% [at 15.8 µM]
cytotoxicity [6]: 1.17% [at 15.8 µM]

COc1ccc(CCN(C)CCCC(C#N)(c2cc(OC)c(OC)c(OC)c2)C(C)C)cc1OC (stereo not drawn)
Potency [1]: 2.11 µM (active)
Potency [2]: inactive
outcome [3]: inactive
Potency [4]: inactive
Potency [5]: inactive
Potency [7]: 21.3 µM (active)
Potency [6]: inactive

CCN(Cc1ccncc1)C(=O)C(CO)c1ccccc1 (stereo not drawn)
Potency [1]: inactive
Potency [2]: inactive
outcome [3]: inactive
Potency [4]: inactive
Potency [5]: inactive
Potency [7]: inactive

CCOC(=O)c1c(C)n(C)c2ccc(O)cc12
Potency [1]: inactive
Potency [2]: inactive
outcome [8]: inactive
Potency [4]: inactive
Potency [9]: inactive
activity change, positive = activation [10, 11]: -9.16% [at 42.5 µM]
Potency [5]: inactive
Potency [6]: inactive

CC(C)(O)C#CC(C)(C)O
Potency [1]: inactive
Potency [2]: inactive
outcome [8]: inactive
Potency [4]: inactive
Potency [9]: inactive
activity change, positive = activation [10, 11]: 4.8%
Potency [5]: inactive
Potency [7]: inactive
Potency [6]: inactive

COc1nc(N)nc2c1ncn2[C@@H]1O[C@H](CO)[C@@H](O)[C@@H]1O
Potency [1]: inactive
Potency [2]: inactive
outcome [8]: inactive
Potency [4]: inactive
Potency [9]: inactive
activity change, positive = activation [10, 11]: 4.89% [at 42.5 µM]
Potency [6]: inactive

COc1ccccc1OCC(O)CN1CCN(CC(=O)Nc2c(C)cccc2C)CC1 (stereo not drawn)
Potency [1]: inactive
Potency [2]: inactive
outcome [3]: inactive
Potency [4]: inactive
Potency [5]: inactive
Potency [7]: inactive

Cn1c(N)c(N=O)c(=O)n(C)c1=O
Potency [1]: inactive
Potency [2]: inactive
outcome [8]: inactive
Potency [4]: inactive
Potency [9]: inactive
activity change, positive = activation [10, 11]: -7.21%
Potency [5]: inactive
Potency [7]: inactive

O=C(CCCN1CCN(c2ccccn2)CC1)c1ccc(F)cc1
Potency [1]: inactive
Potency [2]: inactive
outcome [3]: inactive
Potency [4]: inactive
activity change, positive = activation [10, 11]: -14.3% [at 42.5 µM]
Potency [5]: inactive
Potency [6]: inactive

c1ccc([C@H]2CN3CCSC3=N2)cc1
Potency [1]: inactive
Potency [2]: inactive
outcome [3]: inactive
Potency [4]: inactive
Potency [5]: inactive
Potency [7]: inactive
Potency [6]: inactive

CC[N+](C)(C)c1cccc(O)c1
Potency [1]: inactive
Potency [2]: inactive
outcome [3]: inactive
Potency [4]: inactive
Potency [5]: inactive
Potency [7]: inactive

N=C(N)c1ccccc1
Potency [1]: inactive
Potency [2]: inactive
outcome [3]: inactive
Potency [4]: inactive
Potency [5]: inactive
Potency [6]: inactive

O=c1[nH]c(=O)n([C@H]2C[C@H](O)[C@@H](CO)O2)cc1I
Potency [1]: inactive
Potency [2]: inactive
outcome [3]: inactive
Potency [4]: inactive
activity change, positive = activation [10, 11]: 11% [at 42.5 µM]
Potency [6]: inactive

CCN1CCC[C@H]1CNC(=O)c1cc(S(N)(=O)=O)ccc1OC
Potency [1]: inactive
Potency [2]: inactive
outcome [3]: inactive
Potency [4]: inactive
Potency [5]: inactive
Potency [7]: inactive

CN(C)CCCN1c2ccccc2CCc2ccc(Cl)cc21
Potency [1]: inactive
Potency [2]: 49 µM (active)
Potency [4]: 113 µM (active)
Potency [9]: 68.6 µM (active)
activity change, positive = activation ([10]; at 42.5 µM (top of the series)): -18.5%
activity change, positive = activation ([10]; at 92.4 µM (top of the series)): -78.1%
Potency [5]: 49 µM (active) and 23.9 µM (active)
Potency [7]: 34.7 µM (active) and 21.3 µM (active)
Potency [6]: inactive

NCCc1cnc[nH]1
Potency [1]: inactive
Potency [2]: inactive
outcome [3]: inactive
Potency [4]: inactive
Potency [7]: inactive
Potency [6]: inactive

NCCCNCCSP(=O)(O)O
activation [1]: 0.0403% [at 8.39 µM]
activity change, negative = cytotoxicity [2]: 6.46% [at 6.97 µM]
activation (H2AX phosphorylation) [3]: -3.9% [at 14 µM]
activity change, negative = cytotoxicity [4]: -5.36% [at 14 µM]
activity change, negative = cytotoxicity [5]: 1.03% [at 6.97 µM]
activity change, negative = cytotoxic [7]: 3.62% [at 6.97 µM]
cytotoxicity [6]: -8.49% [at 6.97 µM]

Nc1c2c(nc3ccccc13)CCCC2O (stereo not drawn)
Potency [1]: inactive
Potency [2]: inactive
outcome [3]: inactive
Potency [4]: inactive
activity change, positive = activation [10, 11]: 0.138% [at 42.5 µM]
Potency [5]: inactive
Potency [6]: inactive

O=C(O)CCCc1ccccc1
Potency [1]: inactive
Potency [2]: inactive
outcome [3]: inactive
Potency [4]: inactive
activity change, positive = activation [10, 11]: 7.78% [at 42.5 µM]
Potency [5]: inactive
Potency [6]: inactive
